Bioassay records as filed in PubChem BioAssay.
Rows were chosen to be rich in hits. Some 10% of all compounds tested hit in one or more screens of this group.
CtBP-E1A blk: inhibitors of CtBP/E1A interaction; AlphaScreen GST-E1A/His-CtBP binding, 1536-well; active compounds read low; activity change, % (no concentration beside the values); actives 0.49% (n = 340,000); AID 651724; in the data active means activity change below about -65%; inconclusive means mostly about -30% to -63%; further: on the % scale 0 is the no-effect control and ±100 the full control effect
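In 5 uL wells, 23 nL compound meets equimolar GST-E1A and His-CtBP (5X stock 125 nM each) for 2 h, 37 °C. Beads (5X, 50 ug/mL) then 1 h, 37 °C, dark.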
Six1-Eya2 blk: inhibitors of human Six1/Eya2 interaction | Q15475+O00167 | AlphaScreen GST-Six1/His-Eya2 binding, biochemical; active compounds read low | activity change, % (test concentration not listed) | actives 0.56% (n = 360,000) | AID 651725; in the data active means activity change below about -65%; inconclusive means mostly about -30% to -63%; further: on the % scale 0 is the no-effect control and ±100 the full control effect
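AlphaScreen luminescence read after one hour at 37 °C in darkness. Pin-transferred compounds met GST-Six1 and His-Eya2 protein (5X stock 250 nM/500 nM) plus glutathione donor and Ni-chelate acceptor beads (5X, 50 ug/mL).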
G9a inh: blocks human histone lysine methyltransferase G9a; Potency, µM (top dose mostly 102 µM), for inactives: top-dose activity, negative = inhibition, most hits filed as inhibitors; Q96KQ7; actives 8.8% (n = 350,000); G9a H3K9 monomethylation, AlphaScreen, 2 h; further: potency means the concentration at half of the fitted maximal effect; on the % scale 0 is the no-effect control and ±100 the full control effect; nearly all actives have a fitted effect of over 75% in size
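Quantitative HTS format: methyltransferase activity on a biotin-tagged H3K9 peptide is measured by AlphaScreen, using a rabbit anti-monomethyl-H3K9 antibody with streptavidin donor and anti-IgG acceptor beads. Final levels are 20 nM enzyme, 500 nM peptide, 20 uM SAM; 2 h RT.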
BAZ2B block: BAZ2B (human) inhibition; AlphaScreen BAZ2B-H3K14Ac peptide displacement; Potency, µM (titrated, usually from 114 µM), for the others: at the top dose activity change, negative = inhibition, hits mostly inhibitors; actives 4.4% (n = 360,000); AID 504333; further: potency means the concentration at half of the fitted maximal effect; on the % scale 0 is the no-effect control and ±100 the full control effect; nearly all actives have a fitted effect of over 60% in size
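BAZ2B 50 nM plus b-H3(5-23)K14Ac 50 nM, PBS pH 7.4/0.01% Tween-20, 30 min RT; compound added (max 110 uM), 30 min RT; streptavidin donor/Ni-chelate acceptor beads 10 ug/mL final, 20 min dark; AlphaScreen read.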
JMJD2A Tudor: blocks the human JMJD2A Tudor domain | O75164 | AlphaScreen JMJD2A-Tudor / H3K4me3 peptide binding | Potency, µM (doses to about 114 µM), without a hit: top-dose activity change, negative = inhibition, usual class: inhibitors | actives 4.4% (n = 390,000) | AID 504339; further: potency means the concentration at half of the fitted maximal effect; on the % scale 0 is the no-effect control and ±100 the full control effect; nearly all actives have a fitted effect of over 50% in size
HP1b chromo inh: blocks HP1-beta chromodomain binding to methylated histone tails | actives 0.56% (n = 390,000) | P83916 | Potency, µM (top dose mostly 114 µM), for the others: at the highest dose activity change, negative = inhibition, hits mostly inhibitors | AlphaScreen HP1-beta / biotin-H3K9me3 peptide binding; further: potency means the concentration at half of the fitted maximal effect; nearly all actives have a fitted effect of over 70% in size
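Compound inhibition of the preformed complex between 50 nM HP1-beta and 50 nM biotinylated H3K9me3 peptide was read by AlphaScreen. Buffer was PBS pH 7.4 with 0.01% Tween-20. Incubations ran 30 min at room temperature, with 10 ug/mL donor/acceptor beads.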
Numbers without * were called inactive; u = inconclusive; x = no result shown; ! = not confirmed by another sample; [ ] = remark or other dose. Unless noted, the call rests on the fitted dose curve; in most records, active means well fitted inhibition curve with a large enough effect; inconclusive means small, poorly fitted or top-dose-only effect; inactive means no such curve, though single readings can be large or run the other way.

SMILES	CtBP-E1A blk	Six1-Eya2 blk	G9a inh	BAZ2B block	JMJD2A Tudor	HP1b chromo inh
Cc1cc(C)c(C#N)c(SCC(=O)c2cccs2)n1	8	7	27%[2.33 µM]	12%	-2%	134%
CCN(CCCNC(=O)Cn1ncc2c([nH]c3ccc(C)cc32)c1=O)c1cccc(C)c1	-12	10	5%[59 µM]	-1%	-14%	32%
Cc1ccc(CNCc2ccco2)cc1	x	-3	22µM*	56µM*	28µM*	-5%
CC(CCN1CCN(c2ccccn2)CC1)c1ccccc1 (stereo not given)	-10	0	28µM*	u	25µM*	u
CCc1nnc(NC(=O)CN2CCN(c3nc(-c4ccccc4)cs3)CC2)s1	-10	-11	50µM*	u	u	-10%
N#C/C(=N/Nc1ccc(OC(F)(F)F)cc1)C(N)=S	x	-14	x	35µM*	u	-19%
COC(=O)Cc1ccc(NC(=O)c2ccc(Br)o2)cc1	4	4	-29%[12.7 µM]	-1%	-9%	42%
CCOc1ccc(C2/C(=C(\O)c3ccc(OC)c(OC)c3)C(=O)C(=O)N2c2cc(C)on2)cc1OC (stereo not given)	1	4	u	-22%	-35%	1%
CCCCC[C@H](CC(=O)NO)C(=O)N[C@H](C(=O)N1CCC[C@H]1CO)C(C)C	x	x	9.5µM*!	x	x	x
CC(C)Cn1c(C23CC4CC(CC(C4)C2)C3)n[nH]c1=S	0	-7	3.2µM*	u	56µM*	23%
CN(C)CCOCCOc1ccc(Cl)cc1C(C)(C)C	9	21	8.9µM*	50µM*	3.2µM*	u
COc1cccc(-c2nn3c(-c4ccco4)nnc3s2)c1	u	-24	45µM*	6%	-19%	25%
O=C(O)[C@H]1CCCN1S(=O)(=O)c1cccc2cccnc12	4	0	13%[12.7 µM]	11%	-27%	35%
CCN1C(=NCCN2CCOCC2)N[C@@H](c2ccccc2)C(C(=O)OC)=C1C	-9	-5	50µM*!	u	u	-17%
Cc1cnc(NC(=O)NCC2CCCC(CNC(=O)Nc3ncc(C)s3)C2)s1 (stereo not given)	20	-19	u	32µM*	u	-19%
COC(=O)C[C@@H]1CC[C@H](NC(=O)Nc2ccc(OC)cc2)[C@@H](CO)O1	6	1	x	x	x	x
O/N=C1\CCC\C1=C/c1ccco1	-1	-4	56µM*	u	-25%	3%
CC1CCc2c(sc(NC(=O)Cc3ccccc3)c2C(=O)Nc2ccc(Cl)cc2)C1 (stereo not given)	x	x	-1%[59 µM]	3%	-10%	43%
Cc1ccc(N(Cc2cccs2)C(=O)COc2ccccc2[N+](=O)[O-])cc1	x	x	-24%[59 µM]	u	-26%	18%
O=[N+]([O-])c1cc(C2Nc3cccc4cccc(c34)N2)ccc1Cl	-22	-24	u	u	-16%	-3%
CCOc1ccc(CCNC(=O)COC(=O)/C=C/c2ccc(C)o2)cc1OCC	1	-2	u	-38%	-26%	22%
Cc1ccc(NC(=O)Cc2ccc3c(c2)CCCC3)cc1C	-13	-1	u	-3%	1%	-11%
Cc1noc(C)c1-c1ccc2ncnc(NCc3ccccc3F)c2c1	x	x	x	x	-10%	x
CCOC(=O)c1c(C)n(CCNC(C)=O)c2ccc(O)cc12	4	1	-3%	-2%	-14%	16%
COc1ccccc1CNC(=O)CCC(=O)N1CC2CCCN2c2ccccc21 (stereo not given)	x	x	-25%[59 µM]	-32%	-35%	8%
O=C(O)c1ccccc1/C=N/Nc1ccc(S(=O)(=O)N2CCCC2)cc1[N+](=O)[O-]	-10	-7	u	u	-35%	-2%
CN1CCN(NC(=O)CN2C(=O)/C(=C/c3ccccc3F)SC2=S)CC1	x	x	50µM*	u	x	x
Cc1cc(Br)ccc1NC(=O)CN(C)C(=O)Cn1c(=O)cnc2ccccc21	0	0	x	79µM*	18µM*	u
